RECQ1 inh-1 – RECQ1 (human) helicase inhibition; P46063; RECQ1 DNA unwinding, red fluorescence kinetic read; Potency, µM (titrated, usually from 57.3 µM), without a hit: at the top dose activity, negative = inhibition, hits mostly inhibitors; 0.54% of 240,000 active;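 also: plate controls were vehicle for no effect and no enzyme for full effect; nearly all actives have a fitted effect of over 30% in size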
Target sequence (P46063 whole entry, looked up): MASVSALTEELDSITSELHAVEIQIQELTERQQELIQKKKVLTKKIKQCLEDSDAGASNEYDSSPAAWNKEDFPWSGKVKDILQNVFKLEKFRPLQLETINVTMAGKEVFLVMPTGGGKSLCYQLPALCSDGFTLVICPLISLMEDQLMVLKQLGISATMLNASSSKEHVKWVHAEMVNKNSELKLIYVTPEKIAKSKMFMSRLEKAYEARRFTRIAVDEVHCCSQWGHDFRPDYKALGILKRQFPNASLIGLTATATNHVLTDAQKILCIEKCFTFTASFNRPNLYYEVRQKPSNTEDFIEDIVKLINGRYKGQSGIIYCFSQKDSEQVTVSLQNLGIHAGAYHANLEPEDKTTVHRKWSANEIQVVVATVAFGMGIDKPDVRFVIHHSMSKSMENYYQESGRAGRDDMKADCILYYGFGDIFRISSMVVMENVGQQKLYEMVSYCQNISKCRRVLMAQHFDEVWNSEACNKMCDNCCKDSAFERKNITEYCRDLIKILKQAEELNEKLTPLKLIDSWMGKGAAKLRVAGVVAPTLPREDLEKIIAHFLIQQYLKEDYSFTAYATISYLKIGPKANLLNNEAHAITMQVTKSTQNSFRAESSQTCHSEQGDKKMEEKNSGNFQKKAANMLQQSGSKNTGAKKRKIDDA
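50 nM RECQ1T1 preincubated 15 min with compound in Tris pH 8.0 buffer with MgCl2, DTT, Tween-20 and 2.5 ug/ml poly(dI-dC); started with 200 nM TAMRA/BHQ-2 forked duplex and 2 mM ATP. Unwinding read as fluorescence (525/598 nm), two reads 2 h apart.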
L3MBTL1 inh – blocks human L3MBTL1 | Q9Y468 | AlphaScreen L3MBTL1–H3K9me1 peptide binding | Potency, µM (highest dose often 57.1 µM), for inactives: at the highest dose activity, negative = inhibition, actives largely listed as inhibitors | 0.66% of 230,000 active | AID 485360; also: nearly all actives have a fitted effect of over 60% in size
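AlphaScreen proximity signal between nickel-chelate acceptor and streptavidin donor beads (final 10 ug/mL) reports binding of 50 nM L3MBTL1 to 75 nM biotin-H3 K9me1 peptide; complex incubated with compounds 30 min at room temperature; cefsulodin titration as control.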
BLM helicase inh – blocks DNA unwinding by human BLM helicase. recombinant BLM DNA unwinding, fluorescence dequenching. P54132. 0.2% of 350,000 active. Potency, µM (series often up to 56.1 µM), for inactives: at the top dose activity change, negative = inhibition, actives largely listed as inhibitors;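 also: plate controls were vehicle for no effect and no enzyme for full effect; nearly all actives have a fitted effect of over 35% in size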
WRN helicase inh – blocks human WRN helicase. Q14191. WRN helicase unwinding, fluorescent forked duplex, kinetic. Potency, µM (doses to about 114 µM), for inactives: at the top dose activity change, negative = inhibition, usual class: inhibitors. 0.46% of 360,000 active. AID 651768; also: nearly all actives have a fitted effect of over 55% in size
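Screening of the MLSMR collection measured strand separation of a quenched forked DNA duplex (100 nM) by 20 nM WRN with 2 mM ATP, all final. Compounds were preincubated with enzyme 15 min at room temperature.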
FEN1 inhibitor – human FEN1 inhibition. P39748. Recombinant FEN1 flap cleavage, fluorescence, 15 min. Potency, µM (top dose mostly 114 µM), for inactives: at the top dose activity change, negative = inhibition, usual class: inhibitors. 0.35% of 390,000 active. AID 588795; also: nearly all actives have a fitted effect of over 65% in size
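Read-out was taken twice, immediately and after 15 min, following addition of 50 nM substrate to 10 nM FEN1 that had sat with test compound for 15 min at room temperature. Curves came from a four-parameter Hill model.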
RECQ1 inh conf – confirmation of human RECQ1 helicase inhibitors; Potency, µM (doses to about 229 µM), without a hit: at the top dose activity change, negative = inhibition, actives largely listed as inhibitors; shares compounds with RECQ1 inh-1; AID 2708; RECQ1 helicase DNA unwinding, fluorescence; 28% of 610 active; also: nearly all actives have a fitted effect of over 45% in size
RECQ1 ADP FP – displaces ADP in a fluorescence polarization counter-screen for RECQ1 hits. shares compounds with RECQ1 inh-1. ADP fluorescence polarization displacement counterscreen. Potency, µM (doses to about 228 µM), for inactives: at the highest dose activity change, negative = inhibition, hits mostly inhibitors. 27% of 530 active. AID 2711; also: nearly all actives have a fitted effect of over 45% in size
RECQ1 inh-2 – RECQ1 helicase inhibition confirmed, round 2; shares compounds with RECQ1 inh-1; recombinant RECQ1 DNA unwinding, red fluorescence; Potency, µM (highest dose often 119 µM), for the others: at the highest dose activity, negative = inhibition, hits mostly inhibitors; 15% of 1,100 active; AID 504841; also: nearly all actives have a fitted effect of over 50% in size
* = called active by the depositor; ! = not confirmed by another sample; [ ] = dose if it differs, or a comment. Compounds with a hit are over-represented: about 0.99% of the library has one in this group of screens. Calls follow the shape of the dose curve; as a rule, active = well fitted curve in the direction sought with a large enough effect; inconclusive = small, poorly fitted or top-dose-only effect, or another doubt; inactive = no such curve, though single readings can be large; an effect the other way counts as inactive or inconclusive. Unless noted, % is scaled to controls: 0 for no effect and ±100 for the full control effect; potency is read from the fitted curve at half-maximal effect.

CN(C)[C@@H]1C(=O)C(C(N)=O)=C(O)[C@]2(O)C(=O)C3=C(O)c4c(O)cccc4[C@@](C)(O)[C@H]3[C@H](O)[C@@H]12 was read as RECQ1 inh-1 13µM*, BLM helicase inh -11%[21.4 µM], RECQ1 inh conf 63%[69.1 µM] and RECQ1 ADP FP 45µM*.
`CC(C)n1c(=O)c(C=Nc2ccc(S(N)(=O)=O)cc2)c(O)n(Cc2ccco2)c1=O` gave RECQ1 inh-1 inconclusive, L3MBTL1 inh -10%, BLM helicase inh -4%, WRN helicase inh -2%[11.6 µM], FEN1 inhibitor -12% and RECQ1 inh-2 -13%.
CCC(C)NC(=O)c1c(N)n(CC2CCCO2)c2nc3ccccc3nc12 (centres undefined) was read as RECQ1 inh-1 inconclusive, L3MBTL1 inh 32%, BLM helicase inh inconclusive, WRN helicase inh 1%, FEN1 inhibitor inconclusive and RECQ1 inh-2 -28%.
CC[C@@]1(O)CC(O)c2c(cc3c(c2O)C(=O)c2c(O)ccc(O)c2C3=O)C1C(=O)OC (some centres undefined) was read as RECQ1 inh-1 4µM*, BLM helicase inh inconclusive, RECQ1 inh conf 50µM* and RECQ1 ADP FP 0.89µM*.
CCCCn1c(=O)c(C(=O)Nc2ccccc2N)c(O)c2ccccc21 was read as L3MBTL1 inh 20%, BLM helicase inh -20%, WRN helicase inh 4% and FEN1 inhibitor -4%.
CCOC(=O)c1c(/N=C/C2C(=O)NC(=S)NC2=O)sc(C)c1C was read as RECQ1 inh-1 -22%, L3MBTL1 inh -9% and BLM helicase inh 1%.
`CCCCC(=O)N/N=C/c1c(O)n(Cc2ccco2)c(=O)[nH]c1=O` gave RECQ1 inh-1 32µM*, L3MBTL1 inh inconclusive, BLM helicase inh 3%, WRN helicase inh -27%, FEN1 inhibitor -6% and RECQ1 inh-2 -13%.
`CCN1C(=O)NC(=O)/C(=C\c2ccc(N3CCOCC3)cc2OC)C1=O` gave RECQ1 inh-1 -15%, L3MBTL1 inh -7% and BLM helicase inh -1%.
`Cc1ccc(O)c(CN2CCC3CCC(C3)C2)c1` (centres undefined) gave WRN helicase inh -9% and FEN1 inhibitor -2%.
Screening O=[N+]([O-])c1ccc(NCc2ccccc2)c2nonc12 returned RECQ1 inh-1 11µM*, L3MBTL1 inh 3%, BLM helicase inh -8%, WRN helicase inh -1%, FEN1 inhibitor -15%, RECQ1 inh conf 20µM*, RECQ1 ADP FP 2.2µM* and RECQ1 inh-2 45µM*.
`Cc1c2ccncc2c(C)c2c1[nH]c1ccccc12` gave RECQ1 inh-1 4.5µM*!, L3MBTL1 inh 7%, BLM helicase inh 124%, WRN helicase inh -13%, FEN1 inhibitor 12µM* and RECQ1 inh conf inconclusive.
Screening Nc1c(C(=O)NCCc2ccccc2)c2nc3ccccc3nc2n1CCN1CCOCC1 returned RECQ1 inh-1 8.9µM*, L3MBTL1 inh 49%, BLM helicase inh -13%, WRN helicase inh -25%, FEN1 inhibitor -31%, RECQ1 inh conf -7%[114 µM], RECQ1 ADP FP -5%[91.9 µM] and RECQ1 inh-2 -17%.
`COc1ccc(N2C(=O)/C(=C/c3ccc(OC)c(OC)c3)C(=O)NC2=S)cc1` gave L3MBTL1 inh 5%, BLM helicase inh 1%, WRN helicase inh -27% and FEN1 inhibitor 1%.
`COC(=O)Nc1cccc(OC(=O)Nc2cccc(C)c2)c1` gave RECQ1 inh-1 -1%.
CC(C)CCNC(=O)c1c(N)n(CC2CCCO2)c2nc3ccccc3nc12 (centres undefined) was read as RECQ1 inh-1 inconclusive, BLM helicase inh inconclusive, WRN helicase inh -13%, FEN1 inhibitor inconclusive and RECQ1 inh-2 -20%.
Screening Cc1cc(NC(=O)C(Cl)(Cl)Cl)no1 returned RECQ1 inh-1 -3%, L3MBTL1 inh 9%, BLM helicase inh 1%, WRN helicase inh -11% and FEN1 inhibitor -3%.
Screening CC(=O)N1CC[N+](C)(C)CC1 returned RECQ1 inh-1 -6% and BLM helicase inh -7%.
CC[C@]1(O)CC(O[C@@H]2CC(N(C)C)C(O)C(C)O2)c2c(cc3c(c2O)C(=O)c2c(O)cccc2C3=O)C1C(=O)OC (some centres undefined) was read as RECQ1 inh-1 10µM*, BLM helicase inh 28%, RECQ1 inh conf 112µM* and RECQ1 ADP FP 4.5µM*.
`CC(=O)Nc1ccc(N=Cc2c(O)n(Cc3ccco3)c(=O)[nH]c2=O)cc1` gave RECQ1 inh-1 inconclusive, L3MBTL1 inh -15%, BLM helicase inh inconclusive, WRN helicase inh inconclusive, FEN1 inhibitor -33% and RECQ1 inh-2 inconclusive.
For Cn1cccc1/C=C1/C(=O)NC(=O)N(Cc2ccccc2)C1=O the results were RECQ1 inh-1 -28%, L3MBTL1 inh -12%, BLM helicase inh -1%, WRN helicase inh inconclusive and FEN1 inhibitor -9%.
For CCN(CC)C(=O)c1ccc2c(c1)C1C(Cl)C(Sc3ccccc3[N+](=O)[O-])CC1C(C(=O)O)N2 (centres undefined) the results were RECQ1 inh-1 -22%, L3MBTL1 inh 14µM*, BLM helicase inh -25%, WRN helicase inh -27%, FEN1 inhibitor inconclusive, RECQ1 inh conf inconclusive and RECQ1 ADP FP 126µM*.
CCc1ccc(N2C(=O)NC(=O)/C(=C\C=C\c3ccco3)C2=O)cc1 was read as RECQ1 inh-1 8.9µM*, BLM helicase inh -1%, WRN helicase inh inconclusive, FEN1 inhibitor 22µM*, RECQ1 inh conf inconclusive and RECQ1 ADP FP 50µM*.
Screening CN(C)c1ccc(C=C2C(=O)NC(=O)NC2=O)cc1[N+](=O)[O-] returned RECQ1 inh-1 -1%, L3MBTL1 inh -10%, BLM helicase inh -2%, WRN helicase inh inconclusive and FEN1 inhibitor -11%.
